Activity calls are given as the source filed them. Unless noted, no rule for the calls is given here.
How the values were obtained:
[1] = compound effects on lung adenocarcinoma cell viability – A549, calcein-AM fluorescence, 48 h, basal, profiling panel (AID 1162); conditions: higher = more signal; also: test concentration not given here
[2] = compound effects on differentiated 3T3-L1 adipocyte viability – cell-based, 3T3-L1 adipocytes, calcein-AM fluorescence, 48 h, basal, profiling panel (AID 1163); conditions: 3T3-L1 adipocytes viability, higher = more signal; also: test concentration not given here
[3] = compound effects on hepatocellular carcinoma cell viability – HepG2, calcein-AM fluorescence, 48 h, basal, profiling panel (AID 1164); conditions: higher = more signal; also: test concentration not given here
[4] = compound effects on multiple myeloma cell viability – MM1S, calcein-AM fluorescence, 48 h, basal, profiling panel (AID 1165); conditions: higher = more signal; also: test concentration not given here
[5] = calcein-AM signal in unstimulated myeloma cells – cell-based, calcein-AM fluorescence, 48 h, PK04 Diversity Set, profiling panel (AID 1166); conditions: RPMI8226 myeloma viability, higher = more signal;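 also: cells grown under basal conditions without added stimulus; test concentration not given here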
[6] = JC-1 mitochondrial signal, unstimulated HepG2 cells – cell-based, JC-1 fluorescence, 24 h, 100 nL compound, profiling panel (AID 1167); conditions: HepG2 mitochondrial potential, higher = more signal; also: test concentration not given here
[7] = JC-1 mitochondrial signal, unstimulated adipocytes – cell-based, JC-1 fluorescence, 3T3-L1 adipocytes, 24 h, 100 nL compound, profiling panel (AID 1168); conditions: JC-1 mitochondrial fluorescence, higher = more signal, called active from +8 up or from −8 down; also: test concentration not given here
[8] = JC-1 mitochondrial signal, unstimulated myeloma cells – cell-based, JC-1 fluorescence, RPMI8226, 24 h, 100 nL compound, profiling panel (AID 1169); conditions: JC-1 mitochondrial potential fluorescence, higher = more signal; also: test concentration not given here
[9] = JC-1 mitochondrial signal, unstimulated MM1S myeloma – cell-based, JC-1 fluorescence, 24 h, 100 nL compound, profiling panel (AID 1170); conditions: MM1S mitochondrial potential, higher = more signal; also: test concentration not given here
[10] = resazurin metabolic signal in A549 cells – cell-based, resazurin fluorescence, 24 h, PK04 Diversity Set, profiling panel (AID 1171); conditions: A549 viability, higher = more signal, called active from +8 up or from −8 down; also: test concentration not given here
[11] = resazurin metabolic signal in HepG2 cells – cell-based, resazurin fluorescence, 24 h, PK04 Diversity Set, profiling panel (AID 1172); conditions: HepG2 viability, higher = more signal; also: test concentration not given here
[12] = budding yeast growth changes without added modifier – OD600, strain BY4716, 24 h, basal condition, primary screen (AID 1173); conditions: S. cerevisiae BY4716 growth, OD600, 24 h; higher = more signal, called active from +8 up or from −8 down
[13] = viability profiling in MM1S myeloma cells – cell-based, resazurin fluorescence, basal, 24 h, PK04 Diversity Set, profiling panel (AID 1174); conditions: higher = more signal, called active from +8 up or from −8 down; also: test concentration not given here
[14] = biological target: Dihydroorotate dehydrogenase (quinone), mitochondrial (Plasmodium falciparum (isolate 3D7)) (UniProt Q08210); test: inhibition of P. falciparum DHODH – biochemical, C-terminal His tag, absorbance 600 nm, primary screen (AID 1175); conditions: PfDHODH enzyme, DCIP absorbance 600 nm; higher = more signal, called active from +8 up or from −8 down;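 also: recombinant parasite enzyme with a five histidine tag at its C terminus; test concentration not given here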
Dihydroorotate dehydrogenase (quinone), mitochondrial (Plasmodium falciparum (isolate 3D7)), sequence (Q08210 whole entry, looked up): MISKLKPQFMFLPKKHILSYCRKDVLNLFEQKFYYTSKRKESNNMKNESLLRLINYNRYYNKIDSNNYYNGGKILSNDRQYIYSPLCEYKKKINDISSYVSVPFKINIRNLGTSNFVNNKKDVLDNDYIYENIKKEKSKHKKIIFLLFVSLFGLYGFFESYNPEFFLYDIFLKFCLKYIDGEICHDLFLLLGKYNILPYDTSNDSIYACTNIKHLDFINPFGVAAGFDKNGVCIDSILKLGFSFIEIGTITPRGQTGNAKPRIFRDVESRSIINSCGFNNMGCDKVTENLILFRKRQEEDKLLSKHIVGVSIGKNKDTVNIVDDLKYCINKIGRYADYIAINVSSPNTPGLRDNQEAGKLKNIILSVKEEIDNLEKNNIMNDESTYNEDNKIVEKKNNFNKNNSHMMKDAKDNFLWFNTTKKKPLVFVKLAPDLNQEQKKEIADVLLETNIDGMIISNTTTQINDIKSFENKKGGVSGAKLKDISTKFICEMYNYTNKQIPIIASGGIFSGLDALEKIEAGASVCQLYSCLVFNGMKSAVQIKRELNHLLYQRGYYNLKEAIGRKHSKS

[15] = inhibition of PAO1 biofilm formation – strain PAO1, LB-PBS medium, absorbance 600 nm, primary screen (AID 1176); also: test concentration not given here; conditions: P. aeruginosa PAO1 growth/biofilm, A600, 12 h; higher = more signal
[16] = growth modulation of vineyard yeast isolate – strain RM11-1a, OD600, basal, 24 h, primary screen (AID 1177);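 also: cultures grown under basal conditions with no added stressor; test concentration not given here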; conditions: S. cerevisiae RM11-1a growth, OD600, 24 h; higher = more signal, called active from +8 up or from −8 down
[17] = growth of efflux-deficient E. coli DRC39 – strain DRC39, OD650, 24 h, E. coli filamentation inducers, primary screen (AID 1178);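 also: growth measured as culture turbidity by optical density at 650 nm; test concentration not given here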; conditions: E. coli DRC39 acrAB, higher = more signal, called active from +8 up or from −8 down
[18] = growth of efflux-deficient E. coli DRC39 – strain DRC39, OD650, 48 h, E. coli filamentation inducers, primary screen (AID 1179);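 also: screen aims at cell division blockers that make cells filament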; conditions: E. coli DRC39 delta-acrAB growth, higher = more signal, called active from +8 up or from −8 down
[19] = viability profiling in RPMI8226 myeloma cells – cell-based, resazurin fluorescence, basal, 24 h, PK04 Diversity Set, profiling panel (AID 1180); conditions: higher = more signal;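 also: RPMI8826 multiple myeloma cell line at 5000 cells per well; test concentration not given here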
[20] = biological target: E3 ubiquitin-protein ligase XIAP (Homo sapiens) (UniProt P98170); test: small molecules binding XIAP protein – biophysical, small-molecule microarray, fluorescence 635 nm, primary screen (AID 1181); conditions: higher = more signal;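 also: score merges 667 nm emission and signal to noise over triplicate slides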
E3 ubiquitin-protein ligase XIAP (Homo sapiens), sequence (P98170 whole entry, looked up): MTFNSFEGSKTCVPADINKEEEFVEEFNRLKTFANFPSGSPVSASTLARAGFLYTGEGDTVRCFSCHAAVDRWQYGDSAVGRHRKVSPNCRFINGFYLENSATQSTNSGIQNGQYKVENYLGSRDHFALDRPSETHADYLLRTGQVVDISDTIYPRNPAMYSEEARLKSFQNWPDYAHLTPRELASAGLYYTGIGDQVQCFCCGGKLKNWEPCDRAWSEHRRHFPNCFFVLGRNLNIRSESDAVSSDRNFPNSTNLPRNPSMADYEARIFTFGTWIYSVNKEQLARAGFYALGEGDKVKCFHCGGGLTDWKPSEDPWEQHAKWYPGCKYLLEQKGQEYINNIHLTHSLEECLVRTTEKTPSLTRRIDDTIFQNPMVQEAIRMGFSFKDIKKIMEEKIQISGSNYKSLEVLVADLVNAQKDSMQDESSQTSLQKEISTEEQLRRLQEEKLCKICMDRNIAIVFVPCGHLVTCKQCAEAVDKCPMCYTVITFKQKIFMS

COCCOC(=O)N1C(=O)[C@@]2(c3cc(C#CCCO)ccc31)[C@H](C(=O)N1CCc3cc(OC)c(OC)cc3C1)[C@H]1C(=O)O[C@H](c3ccccc3)[C@H](c3ccccc3)N1[C@@H]2c1ccc(OCCO)cc1
z-score [1]: 1.31 | z-score [2]: 1.05 | z-score [3]: 1.15 | z-score [4]: 0.214 | z-score [5]: 1.23 | z-score [6]: -0.495 | z-score [7]: 1.21 (inactive) | z-score [8]: -0.532 | z-score [9]: -0.901 | z-score [10]: 0.86 (inactive) | z-score [11]: 1.36 | z-score [12]: 0.543 (inactive) | z-score [13]: 0.665 (inactive) | composite z-score [14]: -1.45 (inactive) | z-score [15]: 2.19 (inactive) | z-score [16]: 0.0817 (inactive) | z-score [17]: 0.443 (inactive) | z-score [18]: 1.75 (inactive) | z-score [19]: 0.152 | composite z-score [20]: -0.0412

COC(=O)[C@@]1(Cc2ccccc2N=[N+]=[N-])N=C(c2ccc(OCCCO)cc2)O[C@H]1c1ccccc1
z-score [1]: -2.99 | z-score [2]: -0.421 | z-score [3]: -5.47 | z-score [4]: -3.58 | z-score [5]: -3.93 | z-score [6]: -3.13 | z-score [7]: -0.138 (inactive) | z-score [8]: -1.06 | z-score [9]: -2.9 | z-score [10]: -2.88 (inactive) | z-score [11]: -4.36 | z-score [12]: -0.642 (inactive) | z-score [13]: -7.63 (inactive) | composite z-score [14]: 1.66 (inactive) | z-score [15]: 0.77 (inactive) | z-score [16]: 1.76 (inactive) | z-score [17]: 0.044 (inactive) | z-score [18]: -1.12 (inactive) | z-score [19]: -7.12 | composite z-score [20]: 0.0472

C#CCOC(=O)N[C@H](C=CCCCC)c1ccccc1
z-score [1]: -1.18 | z-score [2]: -0.115 | z-score [3]: -0.517 | z-score [4]: -0.334 | z-score [5]: -0.508 | z-score [6]: 1.47 | z-score [7]: -0.62 (inactive) | z-score [8]: 0.15 | z-score [9]: 0.0811 | z-score [10]: -0.28 (inactive) | z-score [11]: 0.063 | z-score [12]: 0.578 (inactive) | z-score [13]: -0.883 (inactive) | composite z-score [14]: -0.837 (inactive) | z-score [15]: 0.936 (inactive) | z-score [16]: -0.0736 (inactive) | z-score [17]: -0.467 (inactive) | z-score [18]: -0.424 (inactive) | z-score [19]: -0.137 | composite z-score [20]: -0.0133

O=C1NC(=O)C2C1C=CC(C(O)c1ccc3c(c1)OCO3)N2Nc1ccc(Cl)cc1Cl (stereo not given)
z-score [1]: -0.713 | z-score [2]: -0.638 | z-score [3]: -1.22 | z-score [4]: -2.41 | z-score [5]: -1.99 | z-score [6]: -2.87 | z-score [7]: -0.748 (inactive) | z-score [8]: -0.103 | z-score [9]: -0.339 | z-score [10]: -0.233 (inactive) | z-score [11]: -0.996 | z-score [12]: -14 (active) | z-score [13]: -1.33 (inactive) | composite z-score [14]: -0.703 (inactive) | z-score [15]: 1.38 (inactive) | z-score [16]: -0.101 (inactive) | z-score [17]: -0.145 (inactive) | z-score [18]: -2.73 (inactive) | z-score [19]: -0.93 | composite z-score [20]: 0.205

O=C1N(CCS(=O)(=O)c2ccccc2)Cc2ccccc2C[C@@]12COC(c1ccc(OCCCO)cc1)=N2
z-score [1]: -0.696 | z-score [2]: 0.643 | z-score [3]: 1.13 | z-score [4]: -2.84 | z-score [5]: -1.53 | z-score [6]: -1.08 | z-score [7]: 0.0146 (inactive) | z-score [8]: -1.03 | z-score [9]: -2.13 | z-score [10]: -3.42 (inactive) | z-score [11]: 0.0549 | z-score [12]: 1.58 (inactive) | z-score [13]: -5.12 (inactive) | composite z-score [14]: -0.211 (inactive) | z-score [15]: 0.0379 (inactive) | z-score [16]: 2.14 (inactive) | z-score [17]: 0.862 (inactive) | z-score [18]: -0.691 (inactive) | z-score [19]: -3.43 | composite z-score [20]: 0.167

CCOC(=O)C[C@H]1[C@H](OC(=O)c2ccccc2-c2ccccc2)[C@@H](NC(=O)c2ccccc2)c2cc(OCCCO)ccc2N1C(=O)Cc1ccc(OC)cc1
z-score [1]: 1.29 | z-score [2]: 0.182 | z-score [3]: 0.144 | z-score [4]: -0.128 | z-score [5]: 0.206 | z-score [6]: 1.02 | z-score [7]: -0.387 (inactive) | z-score [8]: -1.04 | z-score [9]: 0.277 | z-score [10]: 0.995 (inactive) | z-score [11]: 0.834 | z-score [12]: 0.606 (inactive) | z-score [13]: -0.397 (inactive) | composite z-score [14]: -0.369 (inactive) | z-score [15]: 0.142 (inactive) | z-score [16]: 0.143 (inactive) | z-score [17]: 0.228 (inactive) | z-score [18]: 0.15 (inactive) | z-score [19]: -0.37 | composite z-score [20]: 0.0871

C=CCNC(=O)[C@@H]1[C@H]2C(=O)O[C@H](c3ccccc3)[C@H](c3ccccc3)N2[C@H](c2ccc(O)cc2)[C@@]12C(=O)Nc1ccc(C#CCCO)cc12
z-score [1]: 0.47 | z-score [2]: 0.79 | z-score [3]: -0.168 | z-score [4]: -0.21 | z-score [5]: -0.719 | z-score [6]: -0.931 | z-score [7]: -0.296 (inactive) | z-score [8]: -0.456 | z-score [9]: -0.388 | z-score [10]: 1.01 (inactive) | z-score [11]: 0.917 | z-score [12]: -0.599 (inactive) | z-score [13]: 0.343 (inactive) | composite z-score [14]: -0.489 (inactive) | z-score [15]: -0.212 (inactive) | z-score [16]: -0.769 (inactive) | z-score [17]: 0.883 (inactive) | z-score [18]: -0.582 (inactive) | z-score [19]: 1.32 | composite z-score [20]: -0.377

CCC[C@@H]1C[C@@]1(CCC)[C@@H](NC(=O)c1ccco1)c1ccc(Cl)cc1
z-score [1]: -1.03 | z-score [2]: -0.741 | z-score [3]: -1.06 | z-score [4]: -1.6 | z-score [5]: -4.31 | z-score [6]: -1.62 | z-score [7]: -0.00207 (inactive) | z-score [8]: -0.736 | z-score [9]: -2.07 | z-score [10]: -1.91 (inactive) | z-score [11]: 1.6 | z-score [12]: 0.614 (inactive) | z-score [13]: 0.254 (inactive) | composite z-score [14]: -0.152 (inactive) | z-score [15]: 0.439 (inactive) | z-score [16]: 0.288 (inactive) | z-score [17]: -0.195 (inactive) | z-score [18]: 0.105 (inactive) | z-score [19]: -1.67 | composite z-score [20]: -0.683

C[N+](C)(C)CCCCCCNC(=O)[C@@H]1C[C@@H]2C(=O)NCC(=O)N2[C@@H]1c1cccc(OCCO)c1
z-score [1]: -0.308 | z-score [2]: 0.867 | z-score [3]: -1.2 | z-score [4]: -2.7 | z-score [5]: 0.422 | z-score [6]: -0.844 | z-score [7]: -0.0181 (inactive) | z-score [8]: -0.0934 | z-score [9]: -1.39 | z-score [10]: 1.46 (inactive) | z-score [11]: 0.597 | z-score [12]: -1.33 (inactive) | z-score [13]: 1.26 (inactive) | composite z-score [14]: -2.3 (inactive) | z-score [15]: 3.7 (inactive) | z-score [16]: -0.257 (inactive) | z-score [17]: -0.858 (inactive) | z-score [18]: -0.765 (inactive) | z-score [19]: 0.343 | composite z-score [20]: 0.0192
